From the supplement of paper PMC6555819

Tested on: VDR:RXRa (NR concentration 270 nM, RXRa partner concentration 90 nM)
Test: PBM binding z-score (relative to random genomic background probes); higher = stronger binding; sequences stand for … in GC…GCGATTGACAGCGTAGAATGAAGG
Method: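 Protein-binding microarray (Agilent 4x180K custom design, double-stranded 60-nt probes: 5' GC cap, 34-nt variable region, 24-nt constant primer region; full probe sequence given). Purified or IVT nuclear receptor:RXRα heterodimers (3:1 NR:RXRα, mostly 270:90 nM) or homodimers were incubated for 1 h in PBS with 2% milk and no ligand, then detected with Alexa488 antibodies. Fluorescence from o1-orientation probes (~5 replicates averaged) was converted to z-scores against 500 random hg19 background probes. Variable regions are seed direct-repeat (DR0–DR5) sites, all their single-nucleotide variants and half-site ablations.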

Sequence | PBM binding z-score
AGAATGAGGTTATACGTAGATCAGGGACGAAAGT | 1.46
TCAGATAGGTAAACAGGTGAAAGTCCGTAAGTTA | 0.923
TTACCAAGGTGAGCTGAGGTCGTTTATCCAACTC | 4.32
TAGCCTAGGTCATTAGGCCAGTATAGTACGCATC | 1.69
CCTCGGTGGACAGAAGGTCAGAGCTGTCCGCTTT | 0.609
GCTATCAGTTGAAAGGGCAACCGAATGATTCTCG | 0.34
ATTACAGGGTCACTAGGCCAGAGTAGGTACGAAT | 4.19
ATCGAAAGGTCGAAGGTAAGTATACCCACCCGAA | 2.51
TCTCGGAGGACACGAAAGGACAGAGCTCGACATC | -0.146
CTCGAAAGGTCGGGTGAGGTGAGTATACGGATAA | 3.18
GCTTGTATATCAAGGTTAAGAAAGACTAAGCTAA | 0.325
TGTCAAAGTTCAAATGTAACGTAAGTATCCACAC | 4.57
TCATATAGATAATACAGGTGAAAGTCGGCATCTA | 1.17
CGTGCAAGGTCAGCAGGTCAGTGAAAGCGACGTG | 4.25
GCGACTGCGGCAAAGCAGGTTACCATAAGGTTGG | -0.392
CTCGAAAGGTCGATTGAGGTGAGTATACGGATAA | 3.76
CAAACTAGGTCAAAGTCAAAGTCGGTTTGTGCCA | 2.38
TCATGTAGGTAATACAGGTGAAAGTCGGCATCTA | 0.207
CGTCCAAGGTCAATACTAGGTCAGTGAAAGCATT | 4.63
CCGACTGGGGCATAAGGTGACCATAAGCCAGCCC | -0.42

Sequence | PBM binding z-score
ACTAGCAGGACAAGGGTCACTCAAGATTAGTCCG | 3.05
TCTCAGAGGACACGAAAGGTCAGAGCTCGACATC | 3.62
TGAATGAGGTTAAAGATCAGAGAACGTGGCGTCG | 1.8
CTGCCAAGGTGAACAAGGTCGTTGATTACTATTC | 5.88
TCGAGTAGGTTACCTATGGGGCATTCAGCTTTCT | -0.0814
TCATATAGGTAAACAGGTGAACGTCCGTAAGTTA | 1.19
CCTGACGGGTCACGAGGTTATAGCACGACGAGCG | 4.62
CGTCAGAGTTCAAGGTAACGTAACAGAAAGCAGC | 4.23
CCTACTGGGGCATAAGGTTACCATAAGCCAGCCC | 0.27
ATATGTAGGTTATCGGGTCATTTAGTTTGCGCAT | 4.24
ACAATGAGGTTACCAAAGATCAGGGAAACGCTTG | 1.68
CAAACTAGGTCAACGTCAAAGTCGGTTTGTGCCA | 1.83
CGGACTAGGTCATTGACAGGACAGTGAATAGTAA | 2
TCTATTGGTTGAAGGGCAACCGACGAGTCCGTTT | 0.889
GCATATAGGTCATACAAGGTGAAAGTCCGATTGT | 4.55
CCTTACTGGTCACTCCAGGTTATAGCATCGGAGT | 0.952
CTCGAAAGGTCGTGCTCAGGTGCGTATACCAAAC | 3.57
ATATGTAGGTTAAGGGTCATTCCGGTTGGTTCGC | 5.11
CCGACTGCGGCAGAAAGGTTACCATACCATCCGG | 0.485
ACTAGCAGGCCAAGTGTCACTCAAGATTAGTCCG | -0.322
